# Source: PubChem (several laboratories)
# Only some compounds are listed: those with a hit (about 27% of all), similar ones and a draw of the others.
# CYP2C19 activ – cytochrome P450 2C19 (human) activation; recombinant CYP2C19, luciferin-H EGE luminescence; active compounds read high; 0 = fully inhibited enzyme, 1 = untreated enzyme; activation factor at 5 µM; 96,000 tested, under 10 active; P33261;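 active = activation factor of at least 2 at 5 µM in the primary screen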;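 also: 0 = wells with 2.5 mM tranylcypromine and 1 = vehicle-only wells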
# CYP2C19 inhib – blocks human cytochrome P450 2C19; CYP2C19 Supersomes, luciferin-H EGE luminescence, 30 min; inhibition, % at 5 µM; hit rate 21% among 96,000;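 active = CYP2C19 inhibition above a set limit at 5 µM in the primary screen, cut at about 50% in these data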;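 also: plate controls were negative control wells for no effect and 2.5 mM tranylcypromine positive control for full effect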
# CYP2C9 inhib – blocks human cytochrome P450 2C9 | P11712 | CYP2C9 Supersomes, luciferin-H conversion, luminescence | inhibition, % at 5 µM | hit rate 20% among 96,000 | AID 777;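 active = blocking of liver enzyme CYP2C9 beyond about 50% at 5 µM, limit read from the data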
# Cav3 T inh – human Cav3.2 channel inhibition, primary screen; O95180; Cav3.2-expressing cells, Fluo-4 calcium fluorescence FDSS; active compounds read low; B-score at 10 µM; hit rate 4% among 100,000; AID 449739;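 active = single-dose well whose peak fluorescence ratio is a statistical outlier from its plate by either plate-standardised score or position-corrected B-score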
# CYP2C9 activ – activators of human CYP2C9; P11712; recombinant CYP2C9, luciferin-H conversion, luminescence; active compounds read high; factor 1 = untreated enzyme, 0 = blocked; activation factor at 5 µM; hit rate 1.4% among 96,000;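 active = activation factor of 2 or more for CYP2C9 at a 5 µM dose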;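 also: 0 = sulfaphenazole-blocked wells and 1 = vehicle-only wells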
# The depositor's hits bear a star; . = no result shown.
SMILES,CYP2C19 activ,CYP2C19 inhib,CYP2C9 inhib,Cav3 T inh,CYP2C9 activ
CCn1nc(NC(=O)c2cccnc2)c2cc3ccccc3nc21,0.7,32,62*,-0.25,0.4
O=C(NCc1cccnc1)c1ccc(COc2ccc3c(c2)CCC3)o1,0,99*,67*,-2.7,0.3
CC(C)(C)c1cc(NCCCn2ccnc2)n2ncc(-c3ccc(Cl)cc3)c2n1,0.9,8,66*,-0.071,0.3
Cc1ccc2nsnc2c1S(=O)(=O)N1CCOCC1,0.8,15,0,0.43,1
Cc1c(C(=O)OCc2ccccc2)[nH]c2c1C(=O)CC(c1ccco1)C2 (stereo not given),0.5,47,89*,-1.1,0.1
Cc1ccc(-c2nc(NCCN3CCOCC3)c3ccccc3n2)cc1,0.4,59*,72*,2,0.3
CC(C)(C)c1cc2cccnc2n1Cc1cccc(Cl)c1,0.5,48,16,.,0.8
COc1ccc(N(CC(O)CN2C(=O)NC(C)(C)C2=O)S(=O)(=O)c2ccc(C)cc2)cc1 (stereo not given),0.4,61*,66*,-0.051,0.3
FC(F)(F)c1cc(-c2ccco2)nc(NCc2cccnc2)n1,0.2,85*,66*,.,0.3
O=c1cc(CSc2ccc(Cl)cc2)nc(N2CCCCC2)[nH]1,1,5,34,-0.46,0.7
COc1cccc(C2CC(C(F)(F)F)n3nc(C(=O)NCc4cccnc4)cc3N2)c1 (stereo not given),1.1,-11,-24,-0.4,1.2
CC(C)OP(=O)(c1ccc(N(C)C)cc1)C(O)c1c(Cl)cccc1Cl (stereo not given),0.2,81*,55*,-0.32,0.4
Cn1c(Cc2cccs2)nnc1SCC(=O)N1CCc2ccccc21,0.9,9,2,-0.25,1
COc1cc(C(=S)N2CCCC2)ccc1O,0.1,88*,-61,0.26,1.6
Cc1ccc(-c2nn(-c3ccccc3)cc2C2CC(c3cccs3)=NN2C(=O)CCCC(=O)O)cc1 (stereo not given),0.9,9,61*,-0.021,0.4
COc1ccc(-c2nc(CSCC(=O)NCc3ccc4c(c3)OCO4)c(C)o2)cc1OC,0.3,65*,53*,0.031,0.5
COc1ccc(S(=O)(=O)Nc2ccc3c(c2)OCO3)cc1C(=O)O,0.9,11,11,-0.7,0.9
COc1ccc(NC(=O)CSc2nnc(-c3cccs3)n2C)cc1OC,1.1,-9,-5,0.084,1.1
Cc1ccc(NC(=O)CN(c2ccccc2F)S(C)(=O)=O)cc1,0.2,76*,48,0.41,0.5
O=S(=O)(NCc1cc(-c2ccc(Cl)cc2)no1)c1ccccc1,0.5,46,21,-0.12,0.8
CC(Oc1ccc(-c2ccccc2)c(F)c1)c1ccn(S(=O)(=O)c2ccc(Br)cc2)n1 (stereo not given),0.4,58*,71*,-2.8,0.3
COCCNC(=O)CN(c1ccc(OC)c(OC)c1)S(=O)(=O)c1ccc(C)cc1,1,4,19,0.099,0.8
O=C(C/C=N\OCc1c(Cl)cccc1Cl)Oc1ccc(Cl)cc1Cl,0.9,8,-11,-0.2,1.1
Cc1ccc(CN2C(=O)CCC2C(=O)NC(C)C)cc1 (stereo not given),1,0,-7,0.36,1.1
NC(=O)C1CCN(c2oc(-c3ccccc3F)nc2S(=O)(=O)c2ccc(Cl)cc2)CC1,0.5,52*,29,-0.038,0.7
SMILES,CYP2C19 activ,CYP2C19 inhib,CYP2C9 inhib,Cav3 T inh,CYP2C9 activ
O=C(CCCSc1nc2sc3c(c2c(=O)[nH]1)CCC3)NCCO,0.9,6,16,1.9,0.8
CCOC(=O)c1cc2c(s1)-c1ccccc1CC2,0.9,5,-8,-0.44,1.1
CCOC(=O)C1=C(CC)OC(N)=C(C#N)C1c1ccc(OC)cc1OC (stereo not given),.,.,.,-0.86,.
COc1cc(/C=N/NC(=O)CNC(=O)c2ccccc2)ccc1OC(=O)c1cccs1,0.7,27,38,-0.45,0.6
CCC(NC(=O)NCc1cccnc1)(C(F)(F)F)C(F)(F)F,0.1,87*,73*,-0.053,0.3
COc1ccccc1NC(=O)CN1CCN(c2ccccn2)CC1,.,.,.,0.69,.
Cc1cc(C)c2c(=O)n(CC(=O)NCCCN3CCN(c4ccccc4F)CC3)sc2n1,0.6,38,65*,.,0.3
CCOC(=O)C1=C(C)NC(SCC(=O)Nc2nc(C)cs2)=C(C#N)C1c1cccs1 (stereo not given),0.1,85*,96*,-6.9*,0
COc1ccc(Nc2nc(C(=O)NCCCN3CCOCC3)cs2)cc1,0.7,27,33,1.9,0.7
CCOC(=O)c1[nH]c(C)c(CN(Cc2ccco2)C(=O)C(F)(F)F)c1C,1,-3,18,-2.8,0.8
O=C(O)CCNS(=O)(=O)c1ccc2ccccc2c1,1,-5,-34,.,1.3
Cc1cc(Cl)ccc1OCCCC(=O)Nc1cccnc1,0.5,50*,41,-0.45,0.6
Brc1cccc(-c2nnc3sc(CN4CCCCC4)cn23)c1,0.6,37,50*,-0.52,0.5
COc1ccc2c(c1)CC/C(=C\c1ccc(OC)c(Cn3cccn3)c1)C2=O,0,97*,91*,-1.8,0.1
Cc1c(C(=O)Nc2ccc(N3CCOCC3)cc2)oc2ccccc12,1,-4,-15,0.56,1.2
CC1=CC(=O)OC1Cc1ccncc1 (stereo not given),0.8,24,42,-0.09,0.6
CC(=O)NS(=O)(=O)c1ccc(NC(=O)c2ccc(Br)o2)cc1,1,-2,-11,0.021,1.1
O=S(=O)(Nc1ccc(Cc2ccncc2)cc1)N1CCCC1,0,100*,97*,0.46,0
Cc1csc(NC(=O)Cc2coc3cc(C)c(C(C)C)cc23)n1,0.6,37,40,-6.1*,0.6
CNc1nc(SCc2ccc(C)cc2)nc2c1CCCC2,0,96*,73*,-6*,0.3
Clc1ccc(Sc2ccc(/C=N/n3cnnc3)o2)cc1,0.2,77*,48,-0.47,0.5
O=C(CCN1CCCCC1)Nn1c(=S)[nH]c2ccccc2c1=O,1.1,-11,16,0.7,0.8
COc1ccc2cc(-c3nc4ccccc4n3C)c(=O)oc2c1,.,.,.,0.38,.
COc1cc(NC(=O)C2CCCCC2)c2ncccc2c1,0.6,38,-111,-1.4,2.1*
Cc1ccc2c(c1)[nH]c1c(=O)n(Cc3ccccn3)cnc12,0.8,21,9,-0.21,0.9
CCCn1nnc(NC(=O)c2ccc(Cl)cc2Cl)n1,0.1,89*,-24,0.0054,1.2
c1ccc(-c2cn3nc(-c4ccccc4)c(-c4ccccc4)nc3n2)cc1,1,2,7,-5.3*,0.9
Cc1cc2nc(-c3ccc(SCC(=O)Nc4ccc5c(c4)OCCO5)nc3)[nH]c2cc1C,0.7,31,78*,-0.84,0.2
